Laboratory results from PubChem BioAssay (NCI).
This is part of a sample that, as a whole, favours compounds with a hit. Of some 83,000 tested, about 20% had one in any assay.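 48-hour exposure, single concentration, 96-well plates; percent growth endpoint where 0 means no net growth. Active: below 10.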 Active and inactive are the calls of the source.

What follows are compounds tested on TK-10 renal (assay: NCI-60 one-dose screen, 48 h (100 = growth as untreated, 0 = no growth, -100 = all killed)). Details: 10 µM unless noted.
Experimental: Growth inhibition of the TK-10 human tumor cell line is measured as a screen for anti-cancer activity. Cells are grown in 96 well plates and exposed to the test compound for 48 hours. Compounds are tested at a single concentration, which is 10^-5 M for most compounds. The reported endpoint is percent growth (GI% or GIPRCNT), where numbers from 0 - 100% represent growth inhibition, and numbers from -100% - 0 represent cell death. For example, a value of 40 represents 60% growth inhibition. A value of 0 means no net growth occurred over the course of the experiment. A value of -40 indicates 40% of cells at the beginning of the experiment died by the end of the experiment. A value of -100 means all cells are dead at the end of the experiment.
NCI-60 Human Tumor Cell Lines Screen was performed using the standard one-dose NCI protocol, which is described in more detail at https://dtp.cancer.gov/discovery_development/nci-60/default.htm.
Compounds with GIPRCNT values below 10 were considered active. Activity score was based on GIPRCNT using the following formula: […]
Score is 0 for GIPRCNT values of 100 or above, 50 for GIPRCNT values of 0, and 100 for GIPRCNT values of -100.

Row | Compound | growth
1 | CC(C)(C)c1cc(NC(=O)Nc2ccc(-c3cn4c5c(sc4n3)CCc3cn(CCCN4CCCCC4)cc3-5)cc2)no1 | -89.3% (active)
2 | CCc1cc2c(cc1Cl)nc1c(=O)[nH]c(=O)nc-1n2CCOCC(C)(C)C | 160% (inactive)
3 | Cc1ncn(-c2ccc(/C=N/Nc3ccnc4cc(Cl)ccc34)cc2)c1C | -11.7% (active)
4 | Cc1[nH]c(C(=O)Nc2ccc(C(N)=O)cc2N2CCOC(C)C2)c(Cl)c1Cl (stereo not given) | 100% (inactive)
5 | CC1(C)C=Cc2cc(/C(N)=N/C(N)=N/c3nc4ccccc4s3)ccc2O1 | 113% (inactive)
6 | CC1(C)CC[C@]2(C(=O)O)CC[C@]3(C)C(=CC[C@@H]4[C@@]5(C)CC[C@H](NOCCCN)C(C)(C)[C@@H]5CC[C@]43C)[C@@H]2C1 | 122% (inactive)
7 | Cc1[nH]c(C(=O)Nc2ccccc2OCc2cccc(C(=O)NC3CCNC3)c2)c(Cl)c1Cl (stereo not given) | 101% (inactive)
8 | N#C/C(=C\c1ccc(-c2ccc(Cl)cc2)o1)C(=O)Nc1ncc(Cc2ccc(Br)cc2)s1 | -35.6% (active)
9 | COc1ccc(/C=N\NC(=O)c2cnn(CC(O)c3ccccc3)c2N)cc1OCc1ccc(Cl)cc1 (stereo not given) | 101% (inactive)
10 | CCOC(=O)c1cccc(NC2=C(Cl)C(=O)c3nc(C)ccc3C2=O)c1 | 119% (inactive)
11 | O=C(CCCCCCNC(=O)C(O)(O)C(F)(F)F)Nc1nc2ccccc2s1 | -3.74% (active)
12 | C[C@H]1OCC2(CCN(c3cnc(C(=O)Nc4cc(F)cc5cccnc45)cn3)CC2)[C@H]1N | 82.2% (inactive)
13 | COc1ccc2sc(NC(=O)CCCCCCNC(=O)C(O)(O)C(F)(F)F)nc2c1 | -12.4% (active)
14 | Cc1ccc2c(n1)C(=O)C(Cl)=C(Nc1ccc(C#N)cc1)C2=O | 104% (inactive)
15 | Cn1c(SCC(=O)c2ccco2)nc2ccccc2c1=O | 146% (inactive)
16 | O=C(N/N=C\c1ccc([N+](=O)[O-])cc1)c1ccc2nc(-c3ccc(Br)cc3)[nH]c2c1 | 64.6% (inactive)
17 | COc1ccc(OC)c(CCn2cncc2-c2c[nH]c3ccc(Cl)cc23)c1 | 50.7% (inactive)
18 | CCc1cc2c(cc1Cl)nc1c(=O)[nH]c(=O)nc-1n2CCOCC(C)C | 176% (inactive)
19 | CC[C@]12C=CCN3CC[C@]4(C(=C(C(=O)OC)C1)Nc1cc5c(cc14)[C@@H]1[C@H](O5)[C@@H](O)[C@@]4(CC)CC(C(=O)OC)=C5Nc6cc(O)ccc6[C@@]56CCN1C46)C32 (stereo not given in full) | -9.16% (active)
20 | C#Cc1cc(C(=O)Nc2ccc(CNCCN3CCOCC3)c(C(F)(F)F)c2)ccc1C | 108% (inactive)

Row | Compound | growth
21 | Cn1c2nc3ccccc3c-2cc2ccccc21 | 103% (inactive)
22 | O=C(Nc1ccc(N2CCOCC2)cc1)Nc1ccc2c(ccn2C(=O)c2cccc(F)c2)c1 | 86.9% (inactive)
23 | COc1ccc(/C=N/N=C(/c2ccccc2)c2ccc3nc(-c4ccc(Cl)cc4)[nH]c3c2)cc1 | 81.9% (inactive)
24 | CCCCN1C(=O)/C(=c2\sc3n(c2=O)C2C(NN=3)N(CC)C(=O)N2CC)c2cc(C)ccc21 (stereo not given) | 117% (inactive)
25 | COc1ccc(N2CCN(C3=C(Cl)C(=O)c4ncccc4C3=O)CC2)cc1 | 99.6% (inactive)
26 | Cc1cc(C)cc(NC2=C(Cl)C(=O)c3nc(C)ccc3C2=O)c1 | 128% (inactive)
27 | C#CCOc1ccc(/C=N/Nc2nc(-c3ccc(OC)cc3)cs2)cc1 | 101% (inactive)
28 | C#CCN(C)CCCOc1ccc(NCc2ccc(/C=C/C(=O)NO)cc2)cc1Cl | -12% (active)
29 | NC(=O)n1c(=O)n(-c2cccc(C(F)(F)F)c2)c(=O)c2cc(-c3ccc(F)cc3F)ccc21 | 8.59% (active)
30 | COc1cc2oc(-c3cccc(NC(=O)c4cccc([N+](=O)[O-])c4)c3)cc(=O)c2c(OC)c1OC | 92.7% (inactive)
31 | CCCCN1C(=O)/C(=c2\sc3n(c2=O)C2C(NN=3)N(CC)C(=O)N2CC)c2cccc(C)c21 (stereo not given) | 82.9% (inactive)
32 | COc1ccc(-c2c(C(N)=O)c(N)n(Cc3nc4ccccc4[nH]3)c(=O)c2C#N)c(OC)c1 | 150% (inactive)
33 | COc1ccc(C2CC(c3cccc(OCCCCOc4cccc(C5=NOC(c6ccc(OC)cc6)C5)c4)c3)=NO2)cc1 (stereo not given) | 104% (inactive)
34 | C#C[C@]1(O)CC[C@H]2[C@@H]3CC=C4c5sc(NCc6ccccc6)nc5CC[C@]4(C)[C@H]3CC[C@@]21C | 76.8% (inactive)
35 | N#Cc1nc(-c2ccccc2)oc1N1CCC(C2(C(F)(F)F)N=N2)CC1 | 116% (inactive)
36 | Cn1cc(-c2nnc(N)nc2-c2c[nH]c3ccc(F)cc23)c2cc(Br)ccc21 | 61.5% (inactive)
37 | C#C[C@]1(O)CC[C@H]2[C@@H]3CC=C4c5sc(Nc6ccc(C)cn6)nc5CC[C@]4(C)[C@H]3CC[C@@]21C | 18.6% (inactive)
38 | O=C(CSc1nc2ccccc2c(=O)n1-c1ccccc1)Nc1ccc(S(=O)(=O)Nc2nccs2)cc1 | 112% (inactive)
39 | O=C(CSc1nc2ccccc2c(=O)n1-c1ccccc1)N/N=C/c1ccc(Oc2ccc(Br)cc2)cc1 | 101% (inactive)
40 | O=S(=O)(Oc1ccc(-c2cn3ccsc3n2)cc1)c1cccc(C(F)(F)F)c1 | 98.7% (inactive)
